Screening data as filed in PubChem BioAssay.
D1 potentiator: enhances dopamine response at the human D1 receptor; P21728; HEK293 TREx D1 cells, calcium flux, dopamine EC20 potentiation; potentiation, % at 10 µM; actives 0.036% (n = 360,000); in the data active = potentiation above about 30%; note: 0% is about no effect
Target sequence (P21728 whole entry, looked up): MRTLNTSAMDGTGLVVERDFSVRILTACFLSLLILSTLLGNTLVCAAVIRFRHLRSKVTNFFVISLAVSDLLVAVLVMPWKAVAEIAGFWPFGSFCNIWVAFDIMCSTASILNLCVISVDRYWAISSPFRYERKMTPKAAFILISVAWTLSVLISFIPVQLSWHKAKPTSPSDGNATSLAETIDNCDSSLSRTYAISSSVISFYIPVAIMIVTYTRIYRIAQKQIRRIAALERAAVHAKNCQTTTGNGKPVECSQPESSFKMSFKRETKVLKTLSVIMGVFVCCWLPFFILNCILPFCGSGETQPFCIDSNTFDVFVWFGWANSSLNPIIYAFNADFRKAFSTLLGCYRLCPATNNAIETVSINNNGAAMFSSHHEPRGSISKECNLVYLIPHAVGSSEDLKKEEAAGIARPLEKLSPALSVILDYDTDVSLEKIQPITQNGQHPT
D1 ag: human D1 receptor agonism; HEK293 T-REx D1 cells, calcium flux, agonist mode; P21728; actives 1% (n = 360,000); AID 504660; activation, % at 2 µM; note: 0% is about no effect
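Inducible HEK293 T-REx D1 cells, force-coupled to calcium signalling, were plated at 4000 cells/well with tetracycline and held overnight at 30 C. After no-wash calcium dye loading, compound-evoked calcium rise over 180 s flagged agonists.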
TRHR ag: agonists of human TRH receptor | P34981 | TRHR cells, calcium flux fluo-8, FDSS agonist mode | activation, % at 2 µM | actives 0.18% (n = 360,000) | AID 493084; note: 0% is about no effect
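In this calcium-flux screen, cells bearing human TRHR are dye-loaded with fluo-8, baselined for 10 cycles, then exposed to library compounds; positive kinetic calcium responses during the agonist phase mark hits, with TRH as control.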
D1 antag: blocks dopamine activation of the human D1 receptor; P21728; activity change, negative = inhibition, % at 10 µM; actives 3.2% (n = 360,000); HEK293 TREx D1 cells, calcium flux, dopamine EC80; hits give low values; in the data active = activity change below about -30%; note: % is set by controls: 0 for no effect and ±100 for the full control effect
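After overnight tetracycline induction at 30 C, force-coupled D1 HEK293 cells took up a no-wash calcium dye at room temperature. Compounds were added and monitored 180 s, and the response to EC80 dopamine was then recorded.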
TRHR enhancer: allosterically enhances the human TRH receptor | P34981 | TRHR cells, fluo-8 calcium fluorescence, EC20 TRH enhancement | enhancement, % at 2 µM | actives 0.66% (n = 360,000) | AID 493056; in the data active = enhancement above about 30%; note: 0% is about no effect
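TRHR-expressing cells loaded with fluo-8 calcium dye were read kinetically (ex 480/em 530) during compound addition, then stimulated with an EC20 of TRH (10 nM final). Enhancement of the Gq-mediated intracellular calcium response was scored.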
* = called active by the depositor; . = no result given. Sampled rows, rich in hits. Any-hit rate of the full collection: about 4.7%. Cut-off read from the data, not from the text of the source, unless noted: active = activation above about 30%; inactive = the rest.

SMILES	D1 potentiator	D1 ag	TRHR ag	D1 antag	TRHR enhancer
O=C(NCc1cccc(F)c1)c1ccc2nc(N3CCCCC3)sc2c1	-1	2	0	9	2
CCN(C(=O)CN(C)S(=O)(=O)c1ccc2c(c1)n(C)c(=O)c(=O)n2C)c1cccc(C)c1	-2	0	-1	-22	0
COC(=O)c1ccc(Oc2c(C)oc3cc(OCc4cnn(-c5ccccc5)c4)ccc3c2=O)cc1	2	4	2	4	-2
CN1CCN(/N=C/c2nc(-c3ccc(Cl)cc3)n3ccccc23)CC1	-7	12	0	-61*	5
c1ccc(-c2cc(-c3nnco3)c3ccccc3n2)nc1	10	-1	0	-2	34*
Cc1cc2c(s1)c1cnn(Cc3ccc(F)cc3)c(=O)c1n2C	-4	0	0	3	2
COc1ccc(CCN(C)C(=S)NC(=O)c2ccc(F)cc2Cl)cc1OC	-3	4	0	-56*	-5
O=S(=O)(NCCSc1nc2ccccc2o1)c1ccccc1	-3	7	-1	-33*	3
Cn1nc(C(F)(F)F)c2cc(C(=O)Nc3ccc(F)cc3)sc21	-5	4	0	2	-7
CN1CCN(C2CC(=O)N(CCc3ccccc3)C2=O)CC1 (stereo not drawn)	-6	0	1	3	3
O=C1c2ccccc2C(O)(Cc2ccccc2)N1CCCN1CCOCC1 (stereo not drawn)	-2	2	-1	-77*	-7
CCOC(=O)c1c(NC(=O)CC)sc2c1CCN(Cc1ccccc1)C2	-14	17	7	1	4
CCc1ccc(-n2c(=O)c3c(C)c(C(=O)N(C)C)sc3n(CC(=O)NCC3CCCO3)c2=O)cc1 (stereo not drawn)	1	2	0	4	11
COc1ccc(NC(=O)N(C2CCCCC2)C(C)c2cccnc2)c(OC)c1 (stereo not drawn)	-3	3	0	-7	-8
S=C(NCCN(C1CCCCC1)C1CCCC1)Nc1cccc(Cl)c1	-4	31*	3	11	2
CCCC(=O)Nc1ccc(C(=O)/C=C/c2ccc(SC)cc2)cc1	-13	16	0	-48*	7
N#C/C(=C\c1ccc(-c2ccc(F)cc2F)o1)c1nc2ccccc2[nH]1	8	151*	78*	8	-1
COc1ccc(/C(C)=N/Nc2nc(C)c(C(C)=O)s2)cc1	2	4	0	-33*	4
Cc1cc(NC(=O)c2cccn2-c2nnc(N3CCCCC3)s2)ccc1Br	-1	7	0	16	0
COC(=O)c1ccc(C(=O)NN)cc1	-3	1	0	-6	14
O=C(COc1ccc(Br)cc1)Nc1ccncc1	-7	11	-1	-4	3
CN(C)CCN(C(=O)c1cccc2ccccc12)c1nc2cc3c(cc2s1)OCO3	-2	10	0	10	-2
OCCC1CN(Cc2cccn2-c2nccs2)CCN1C1CCCCC1 (stereo not drawn)	-1	1	0	0	-1
CC1C(=O)N2CCCc3cc(S(=O)(=O)N4CCN(c5ccc(F)cc5)CC4)cc1c32 (stereo not drawn)	12	3	1	-46*	-4
CCOC(=O)Nc1ccccc1C(=O)Nc1cc(C)cc(C)c1	-4	2	-1	-24	0
SMILES	D1 potentiator	D1 ag	TRHR ag	D1 antag	TRHR enhancer
CCN1CCN(c2ccc(S(=O)(=O)N3CCOCC3)cc2NC(=O)C(C)Oc2ccc(F)cc2)CC1 (stereo not drawn)	-2	3	2	4	9
COc1ccccc1CNC(=O)c1oc2c(c1C)-c1nn(Cc3ccc(Cl)cc3)cc1CC2	0	1	0	0	2
COc1ccc(N(C(=O)CNC(=O)c2cccs2)C(C(=O)NCC2CCCO2)c2ccccc2)cc1OC (stereo not drawn)	-4	2	-1	-55*	10
CCN(Cc1nc(-c2cccc(C)c2)no1)C(=O)c1ccc2c(c1)OCO2	.	35*	-1	7	6
COc1ccccc1NC(=O)c1ccc2[nH]c(C)cc(=O)c2c1	-1	0	0	1	5
Cc1cc2c(s1)c1cnn(Cc3cc(Cl)ccc3F)c(=O)c1n2C	0	0	-1	-12	-1
Cc1ccc2nc(/C(C#N)=C/c3ccc(O)c(O)c3)[nH]c2c1	-3	7	15	-20	8
CN(C)S(=O)(=O)c1ccc(Cl)c(NC(=O)CSc2nnnn2-c2ccc(O)cc2)c1	4	15	-1	-32*	11
Cc1cccc(N2CCN(c3ccc4cc(S(=O)(=O)N5CCC(C)CC5)ccc4n3)CC2C)c1 (stereo not drawn)	-3	2	-1	7	6
Cc1nnc(NCCc2ccccc2)c2ccccc12	-3	-3	0	-3	8
CCc1ccc(C(=O)N2CCC(c3nc(-c4ccc(S(=O)(=O)N5CCCC5)cc4)no3)CC2)cc1	3	1	0	-10	5
Oc1c(C(c2ccc(Cl)cc2)N2CCC3(CC2)OCCO3)sc2nc(-c3ccco3)nn12 (stereo not drawn)	2	-3	0	.	-6
CSC1=C(C#N)C(c2ccccc2)C(C(C)=O)=C(C)N1 (stereo not drawn)	4	0	0	4	10
CC(=O)Cc1nsc(NC(=O)c2ccc(F)cc2)n1	-4	0	0	-80*	-3
CN1CCN(CCCN2c3ccccc3Sc3ccc(S(=O)(=O)N(C)C)cc32)CC1	-1	52*	5	-94*	-1
O=C(Oc1ccc2ccccc2c1)C1CCC1	-4	7	-1	-8	-3
CC1(C)SC(=S)N(/N=C/c2ccccc2)C1N(O)C(=O)Nc1ccc([N+](=O)[O-])cc1 (stereo not drawn)	-3	19	0	-37*	8
CCNC(=O)COC(=O)c1cc(C)nc2ccccc12	16	2	0	-19	2
CC(=O)c1c(C)[nH]c(C(=O)Nc2cccc(C(F)(F)F)c2)c1C	-10	14	0	-33*	-11
